# Measurements reported in PubChem BioAssay AID2253 (Southern Research Specialized Biocontainment Screening …, 2010).
# Among all 2,200 compounds or so, about 1,300 (59%) were called active. How the calls were made is not given here. So high a share suggests a set chosen from earlier hits. Only a sample is shown. Entries with a potency or affinity are not part of this list.
# Experiment: THP-1 cell cytotoxicity, dose response, cytotoxicity control for Salmonella PhoP regulon inhibitors, S. typhimurium screen hits (AID 2253)
# Conditions: THP-1 viability, CellTiter-Glo luminescence, 72 h; series mostly up to 50 µM
row,Structure (SMILES),outcome
1,Cn1nnnc1SCC(=O)NC1CCCCC1,inactive
2,CC1(C)CC(=O)C2=C(C1)N(Cc1ccccc1)C(=O)C2(O)C(F)(F)F (centres undefined),inactive
3,C/C(=N/Nc1nc(-c2ccc(Cl)cc2)cs1)c1cccs1,inactive
4,CCc1c(C)c2cc(Cl)c(O)c(CN3CCCCC3)c2oc1=O,inactive
5,O=C(CCc1ccccc1)Nc1nc2ccc(S(=O)(=O)N3CCOCC3)cc2s1,inactive
6,O=C(NCc1cn2ccsc2n1)Nc1ccc(Cl)cc1,inactive
7,COc1ccccc1CNc1nc2nc(C)c(C)c(=O)n2[nH]1,inactive
8,O=C(c1cnsn1)N1CCN(c2ccccc2)CC1,inactive
9,O=C1CC(c2ccccc2)n2nc(NC(=O)c3ccccc3)nc2N1 (centres undefined),inactive
10,Cc1nc(N2CCN(c3ccccc3)CC2)nc2c1C(=O)CC(C)C2 (centres undefined),inactive
11,CCC(CC)NC(=O)COC(=O)c1ccc(OCC(=O)Nc2ccccc2OC)c(OC)c1,inactive
12,Cc1ccc(CNC(=O)Nc2cccs2)cc1,inactive
13,CCn1c(=O)c(=O)[nH]c2cc(C(=O)NCC3CCCCC3)ccc21,inactive
14,Oc1ccc(Nc2nc(-c3cccs3)cs2)cc1,inactive
15,O=C1c2ccccc2C(=O)N1c1cccc(-c2csc(Nc3ccc4c(c3)OCO4)n2)c1,inactive
16,c1ccc2[nH]c(CSc3nccs3)nc2c1,inactive
17,Cn1c(COc2ccccc2)nnc1SCc1nc2ccccc2[nH]1,inactive
18,Cc1nn2c(=O)cc(CSc3nc4ccccc4[nH]3)nc2s1,inactive
19,O=C1NC(=O)C(=C2CCCCCC2)S1,inactive
20,Cc1ncoc1C(=O)Nc1cccc(Cl)c1,inactive
21,CS(=O)(=O)c1ccc([C@@H](O)[C@@H](CF)NC(=O)C(Cl)Cl)cc1,inactive
22,CC(=O)C1=C(C)Nc2ncnn2C1c1ccccc1OCc1ccccc1 (centres undefined),inactive
23,O=C(c1ccccc1)c1nc2ccccc2n(CCCn2c(=O)c(C(=O)c3ccccc3)nc3ccccc32)c1=O,inactive

row,Structure (SMILES),outcome
1,COC(=O)CN1C(c2ccc(OC)cc2)=Nc2ccc(Cl)cc2C1c1ccccc1 (centres undefined),inactive
2,CC[C@H]1OC(=O)[C@H](C)[C@@H](O[C@H]2C[C@@](C)(OC)[C@@H](O)[C@H](C)O2)[C@H](C)[C@@H](O[C@@H]2O[C@H](C)C[C@H](N(C)C)[C@H]2O)[C@](C)(O)C[C@@H](C)[C@@H]2N[C@@H](COCCOC)O[C@H]([C@H]2C)[C@]1(C)O,inactive
3,CC[C@H]1OC(=O)[C@H](C)[C@@H](O[C@H]2C[C@@](C)(OC)[C@@H](O)[C@H](C)O2)[C@H](C)[C@@H](O[C@@H]2O[C@H](C)C[C@H](N(C)C)[C@H]2O)[C@](C)(O)C[C@@H](C)CN(C)[C@H](C)[C@@H](O)[C@]1(C)O,inactive
4,COc1ccccc1CC(=O)N1CCN(c2ccccn2)CC1,inactive
5,COCC(=O)N(Cc1ccco1)c1nnc(C2CCOC2)s1 (centres undefined),inactive
6,COc1ccc(OC)c(NC(=O)c2cc3c(Cl)nc4ccccc4c3s2)c1,inactive
7,Cc1ccc2[nH]c3c(=O)n(CCc4cnc[nH]4)cnc3c2c1,inactive
8,COc1ccc(C(=O)NCCC2=CCCCC2)cc1OC,inactive
9,C=CCNc1nnc(Cl)c2ccccc12,inactive
10,O=P(Cc1cc[n+]([O-])cc1)(c1ccccc1)c1ccccc1,inactive
11,NC(=S)c1cc2ccc(O)cc2oc1=O,inactive
12,O=C(NCc1cccs1)Nc1cccs1,inactive
13,Cn1ncc(Br)c1C(=O)NCc1cccs1,inactive
14,CC(C)=CCN1CCN(Cc2ccoc2)CC1CCO (centres undefined),inactive
15,COc1ccc(NC(=O)CSc2nc(C)cs2)cc1OC,inactive
16,CSC(=NS(=O)(=O)c1ccccc1)SC,inactive
17,O=C(NCc1ccco1)C1CC(=O)N(CCc2ccccc2)C1 (centres undefined),inactive
18,CCn1nc(C(=O)NCc2ccco2)c(Cl)c1Cl,inactive
19,O=C(CNc1ccccc1)Nc1ccc(F)cc1,inactive
20,CCN(CC(=O)Nc1ccc(N2CCOCC2)cc1)Cc1nc2ccccc2c(=O)[nH]1,inactive
21,Cc1c(C(c2cccc([N+](=O)[O-])c2O)c2c(C)n(C)n(-c3ccccc3)c2=O)c(=O)n(-c2ccccc2)n1C,inactive
22,Cc1ccc(CNC(=O)c2cccc(S(C)(=O)=O)c2)cc1,inactive
23,CN(C)C(=O)c1cn(N(C)c2ncc(C(F)(F)F)cc2Cl)c(=O)c2ccccc12,inactive

row,Structure (SMILES),outcome
1,COc1cc(C2Nc3cccc4cccc(c34)N2)cc(OC)c1O,inactive
2,CCOc1cc(C2Nc3cccc4cccc(c34)N2)ccc1O,inactive
3,NC(=O)c1ccccc1NC(=O)/C=C/C(=O)O,inactive
4,COc1ccc(NC(=O)c2sccc2SCC#N)cc1,inactive
5,COC(=O)C1(O)CC(C(C)C)=NN1C(=O)c1ccc(Cl)cc1 (centres undefined),inactive
6,CCCCn1cnc2sc(-c3ccccc3)cc2c1=O,inactive
7,CCn1cc(C(=O)O)c(=O)c2cc(F)c(N3CCNCC3)cc21,inactive
8,CC(=O)Nc1ccc(C(=O)N2CCN(C(=O)c3ccco3)CC2)cc1,inactive
9,COc1cc(OC)c(NC(=O)Nc2ccc(OC)c(OC)c2)cc1Cl,inactive
10,CCn1cc(C(=O)O)c(=O)c2cc(F)c(N3CCN(C)CC3)cc21,inactive
11,Cc1ccc(NC(=O)COc2ncnc3c(Cl)cc(Cl)cc23)cc1[N+](=O)[O-],inactive
12,COC(=O)CCC(=O)Nc1ccc(Cl)c(Cl)c1,inactive
13,O=C1OCC(CO)(CO)N=C1NNc1ccc(Cl)c(Cl)c1,inactive
14,CC(C)Cc1oc(C(=O)O)cc1CN,inactive
15,Cc1ccc(CNc2oc(-c3cccs3)nc2C#N)cc1,inactive
16,CC1C(C#N)=C(N)OC2=C1C(=O)CCC2 (centres undefined),inactive
17,CCCCN(CCCC)C(=O)c1cn(CC)c2cc(N3CCN(C)CC3)c(F)cc2c1=O,inactive
18,Cc1[nH][nH]c(=O)c1C(c1ccc(O)c([N+](=O)[O-])c1)c1c(C)[nH][nH]c1=O,inactive
19,COc1cc(CNCc2ccccn2)ccc1OCC(=O)NC(C)(C)C,inactive
20,O=C(CN(c1ccc(F)cc1)S(=O)(=O)c1ccc2c(c1)OCCO2)NCc1cccnc1,inactive
21,COCCn1cc(C(=O)N2CCC(C)CC2)c2c3ccccc3n(C)c2c1=O,inactive
22,Cc1ccc(S(=O)(=O)N2CCC(C(N)=O)CC2)c(C)c1C,inactive
23,O=C(NCc1cccs1)[C@@H]1CSC2c3ccccc3C(=O)N21 (some centres undefined),inactive
